Data reported in PubChem BioAssay AID455 (Sanford-Burnham Center for Chemical Genomics, 2006).
Hit rate of the full screen: of about 10,000 compounds, about 20 (0.2%) were called active.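 How the source made its calls: active means a compound raising TNF-alpha-driven VCAM-1 surface staining, with its hit status upheld on visual or statistical review; inactive means the rest, including hits rejected on review.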 The entries come from a sample that favours actives as a whole.

Assay: enhancers of VCAM-1 display on endothelial cells, cell-based, plate reader, pooled HUVEC, TNFa stimulus (AID 455);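 on augmentation: 0% = TNFa plus DMSO wells and 100% = a visually confirmed top hit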
Details: HUVEC TNFa-induced VCAM-1 immunofluorescence; stronger effect = higher value,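 tested at 5 µM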

Row | SMILES | augmentation
1 | O=C(CCCOc1ccc(Cl)cc1Cl)N1CCC2(CC1)OCCO2 | inactive
2 | COc1ccc(C2SCC(=O)Nc3c2c(=O)[nH]n3C2CCCCCC2)cc1OC (stereo not given) | inactive
3 | Cc1cccc(N2CCc3c2nc2ccccc2c3N)c1 | inactive
4 | O=C(Cn1ncc2c3ccccc3n(Cc3ccc(F)cc3)c2c1=O)N1CCC2(CC1)OCCO2 | inactive
5 | COc1ccccc1/C=C1/C(=N/O)C2CCN1CC2 | 81.5% (active)
